40 compounds from PubChem BioAssay can be followed below.

Unmarked numbers belong to inactive results. The rule behind the calls is not given here.

Sequence of Pantothenate synthetase (Mycobacterium tuberculosis (strain ATCC 25618 / H37Rv)) (P9WIL5 whole entry, looked up): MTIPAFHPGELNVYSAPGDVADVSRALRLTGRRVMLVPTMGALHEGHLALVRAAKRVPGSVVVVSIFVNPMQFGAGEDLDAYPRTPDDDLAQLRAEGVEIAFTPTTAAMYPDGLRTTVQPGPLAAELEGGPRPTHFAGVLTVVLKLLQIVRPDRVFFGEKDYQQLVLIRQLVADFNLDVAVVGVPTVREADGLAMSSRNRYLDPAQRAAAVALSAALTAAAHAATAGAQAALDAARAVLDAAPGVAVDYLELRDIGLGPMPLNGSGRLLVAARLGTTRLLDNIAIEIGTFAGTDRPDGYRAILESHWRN

This experiment concerns the target Pantothenate synthetase (Mycobacterium tuberculosis (strain ATCC 25618 / H37Rv)) (UniProt P9WIL5). The experiment can be described thus: Recombinant Mtb pantothenate synthetase (PanC) inhibitors, coupled enzyme, confirmatory (AID 375).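 Note: 0% = full reaction with vehicle and 100% = no enzyme background.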 The conditions noted are these: coupled enzyme assay; at 10 µM, stronger effect = higher value.
Take `CCN(CC)C(=O)COC(=O)c1ccc(O)cc1`: the inhibition was 0%.
With `CN(C)c1nc(Oc2ccc(=O)n(C)n2)nc(N2CCOCC2)n1` the figure was 0%.
On to `O=C(CCCn1ncn2c(cc3occc32)c1=O)N1CCc2ccccc2C1`, for which the inhibition was 6%.
With `Cc1ccc(Cl)cc1N1CCN(C(=O)C2CCCN(S(=O)(=O)c3cnc[nH]3)C2)CC1` (stereo not given) the figure was 0%; with `O=C(Cc1c(O)c2ccccc2[nH]c1=O)NCc1ccc(F)cc1`, 0%; with `CCOC(=O)c1sc(N)c(C(=O)OCC)c1COC(=O)C1CC(=O)N(Cc2ccco2)C1` (stereo not given), 6%.
With `CCC(C)NC(=O)C1c2cc(OC)c(OC)cc2C(=O)N(C)C1c1ccc(OC)cc1` (stereo not given) the figure was 0%.
The figure for `O=C1C2CC=C(Cl)CC2C(=O)N1c1ncn[nH]1` (stereo not given) is 0%; for `CCn1c(C(C#N)/C(=N\S(=O)(=O)c2cccs2)c2ccccc2)nc2ccccc21` (stereo not given) it is 6%.
With `CC(=O)c1ccc2c3c(cccc13)C(=O)N(c1c(C)nn(C)c1C)C2=O`, the inhibition was 0%.
With `CCC(=O)c1ccc(OCC(O)CN2CCN(S(=O)(=O)N3CCCCC3)CC2)cc1` (stereo not given) the figure was 1%.
With `CCN1CCN(Cc2nc3c(c(=O)n(C)c(=O)n3C)n2CC(=O)c2ccccc2)CC1` the figure was 2%; with `COc1cccc(NC(=O)CSc2nnnn2C(C)C)c1`, 6%.
The figure for `ON1C2CCCCC2N(O)C1c1c(F)c(F)c(F)c(F)c1F` (stereo not given) is 7%; for `CCN(CC)C(=O)c1ccc(CS(=O)(=O)c2ccc(OC)cc2)o1` it is 1%.
Consider `CCOC(=O)CSc1nc2cc(C(=O)N3CCC(C(N)=O)CC3)ccc2c(=O)n1-c1ccccc1`, for which the inhibition is 0%.
With `Cc1cc(C(=O)NCCCN2CCOCC2)n(-c2ccccc2)n1` the figure was 0%; with `CCc1nnc(NC(=O)CSc2nnc(-c3ccoc3C)n2CC(C)C)s1`, 0%.
Take `Cc1onc(-c2ccccc2Cl)c1C(=O)NCCn1c(C)cc2ccccc21`: the inhibition is 8%.
With `CCOC(=O)C1=C(O)C(=O)N(c2ccc(S(N)(=O)=O)cc2)C1c1ccccc1` (stereo not given) the figure was 0%; with `COc1ccc(CN2CC(C(=O)NCCCOC(C)C)CC2=O)cc1` (stereo not given), 3%.
Consider `O=C(O)CN1C(=O)CNC1=O`, for which the inhibition is 0%.
As for `COc1cccc(C(=O)CN2CCC(NC(=O)NC3CCCCC3)CC2)c1`, the inhibition is 6%.
Take `O=C(c1ccco1)N1CCN(C(=O)C2CCN(S(=O)(=O)c3cccc4nsnc34)CC2)CC1`: the inhibition is 10%.
With `O=c1oc2ccccc2c2c1ncn2-c1ccccc1` the figure was 0%.
On to `COc1ccccc1N1CCN(C(=O)c2c(-c3c(Cl)cccc3Cl)noc2C)CC1`, for which the inhibition is 0%.
With `O=C(CN(CC1CCCO1)C(=O)CCC(=O)Nc1ccccn1)NCC1CCCO1` (stereo not given) the figure was 8%.
The figure for `C1CCC(C(CC2CCCCN2)C2CCCCC2)CC1` (stereo not given) is 3%.
Take `Cc1ccc(S(=O)(=O)c2cc3c(=O)n4ccccc4nc3n(CC3CCCO3)c2=N)cc1C` (stereo not given): the inhibition was 0%.
With `Cc1cccc(N2CCN(C(=O)C3CCCN(S(=O)(=O)c4cnc[nH]4)C3)CC2C)c1` (stereo not given) the figure was 0%; with `NS(=O)(=O)c1ccc(C(=O)O)cc1`, 0%; with `Cc1cc(N2CCN(C)CC2)nc(N2CCOCC2)n1`, 0%.
The figure for `CC1CCC(NC(=O)C2(C)CCC(=O)N2Cc2cccnc2)CC1` (stereo not given) is 0%; for `COc1ccc(-c2nnc(SCC(=O)NC(C)c3ccccc3)o2)cc1` (stereo not given) it is 0%.
The figure for `Nc1ccc(-c2ccc(N)cc2C(F)(F)F)c(C(F)(F)F)c1` is 0%; for `COc1ccccc1-n1c(=O)[nH]c2c(C(N)=O)nc(CC(C)C)nc21` it is 0%.
Consider `Cc1cc(C(=O)N2CCCc3ccccc32)no1`, for which the inhibition was 3%.
`COc1cc(NC(=O)c2ccc(COCC(F)(F)F)o2)cc(OC)c1OC`: the inhibition was 7%.
The figure for `O=C(CCN1C(=O)C2C3C=CC(C3)C2C1=O)NCCc1ccccc1Cl` (stereo not given) is 0%; for `CCCCc1c(O)nc(SCC(=O)Nc2ccc3c(c2)CCC3)[nH]c1=O` it is 2%.

What is called inhibition is the relative decrease from the control value, in per cent.
